Rows were chosen to be rich in hits. Some 6.9% of all compounds tested hit in one or more screens of this group.
VDR inhibitor: inhibitors of human vitamin D receptor. P11473. VDR-SRC2-3 peptide fluorescence polarization, 2 h. Potency, µM, hits mostly inhibitors. actives 0.93% (n = 400,000)
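Reagent solutions, kept cold and dark, are dispensed first; compounds are then pinned in at 23 nl, plates briefly spun, and incubated 2 h at ambient temperature. Inhibition of VDR–SRC2-3 peptide binding is read by fluorescence polarization.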
L3MBTL1 block: blocks human L3MBTL1 | AlphaScreen L3MBTL1–H3K9me1 peptide binding | Potency, µM (titrated, usually from 57.1 µM), actives largely listed as inhibitors | actives 0.66% (n = 230,000); further: nearly all actives have a fitted effect of over 60% in size
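Displacement of a biotinylated histone H3(1-15) peptide monomethylated at Lys9 (75 nM) from L3MBTL1 (50 nM) was measured by AlphaScreen after a 30 min room-temperature compound incubation; cefsulodin titration served as intraplate control.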
JMJD2A Tudor: blocks the human JMJD2A Tudor domain; O75164; AlphaScreen JMJD2A-Tudor / H3K4me3 peptide binding; Potency, µM (top dose mostly 114 µM), usual class: inhibitors; actives 4.4% (n = 390,000); further: nearly all actives have a fitted effect of over 50% in size
Target sequence (O75164 whole entry, looked up, the tested form may be a part): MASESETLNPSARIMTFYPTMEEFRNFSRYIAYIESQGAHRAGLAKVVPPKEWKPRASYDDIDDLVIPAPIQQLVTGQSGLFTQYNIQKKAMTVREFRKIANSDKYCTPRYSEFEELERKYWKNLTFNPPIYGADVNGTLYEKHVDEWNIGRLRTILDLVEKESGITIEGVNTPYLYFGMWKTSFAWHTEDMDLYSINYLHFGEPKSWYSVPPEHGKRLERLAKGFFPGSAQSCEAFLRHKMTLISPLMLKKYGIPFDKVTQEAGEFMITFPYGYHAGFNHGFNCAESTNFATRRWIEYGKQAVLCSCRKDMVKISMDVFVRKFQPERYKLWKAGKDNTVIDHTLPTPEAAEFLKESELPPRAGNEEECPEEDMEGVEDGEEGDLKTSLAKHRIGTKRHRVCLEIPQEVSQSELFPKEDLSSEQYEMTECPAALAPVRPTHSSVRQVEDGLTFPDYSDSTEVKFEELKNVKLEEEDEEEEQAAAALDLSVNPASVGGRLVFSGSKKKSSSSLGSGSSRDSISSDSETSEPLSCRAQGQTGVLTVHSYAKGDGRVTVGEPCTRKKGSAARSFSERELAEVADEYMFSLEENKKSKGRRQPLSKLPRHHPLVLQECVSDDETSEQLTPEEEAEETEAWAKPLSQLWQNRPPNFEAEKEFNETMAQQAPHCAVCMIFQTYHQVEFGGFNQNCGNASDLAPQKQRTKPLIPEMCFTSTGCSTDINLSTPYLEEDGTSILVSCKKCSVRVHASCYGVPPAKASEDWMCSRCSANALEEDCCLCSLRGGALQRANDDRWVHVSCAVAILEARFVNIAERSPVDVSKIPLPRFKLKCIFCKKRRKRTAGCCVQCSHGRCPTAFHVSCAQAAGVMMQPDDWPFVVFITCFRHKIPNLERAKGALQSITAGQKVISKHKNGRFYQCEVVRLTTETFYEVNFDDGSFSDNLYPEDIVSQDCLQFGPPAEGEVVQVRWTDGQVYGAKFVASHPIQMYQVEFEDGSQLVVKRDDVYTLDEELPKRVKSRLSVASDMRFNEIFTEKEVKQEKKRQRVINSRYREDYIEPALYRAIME
HP1b binding inh: inhibitors of HP1-beta chromodomain binding to methylated histone tails; P83916; AlphaScreen HP1-beta / biotin-H3K9me3 peptide binding; Potency, µM (series often up to 114 µM), usual class: inhibitors; actives 0.56% (n = 390,000); further: nearly all actives have a fitted effect of over 70% in size
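HP1-beta protein (50 nM final) preincubated 30 min at room temperature with biotinylated H3(1-18)K9me3 peptide (50 nM) in PBS pH 7.4, 0.01% Tween-20, then compound added for 30 min. AlphaScreen streptavidin donor/nickel chelate acceptor beads (10 ug/mL final), 30 min dark, luminescence read.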
PLK1 PBD inh: inhibitors of human PLK1 polo-box domain binding; Plk1 PBD binding of FITC phosphopeptide, fluorescence polarization; Potency, µM, most hits filed as inhibitors; actives 2.8% (n = 360,000); AID 720504; further: series mostly up to about 57 µM; nearly all actives have a fitted effect of over 65% in size
BAZ2B block: inhibitors of human BAZ2B bromodomain | Q9UIF8 | AlphaScreen BAZ2B-H3K14Ac peptide displacement | Potency, µM (highest dose often 114 µM), usual class: inhibitors | actives 4.4% (n = 360,000) | AID 504333; further: nearly all actives have a fitted effect of over 60% in size
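BAZ2B 50 nM plus b-H3(5-23)K14Ac 50 nM, PBS pH 7.4/0.01% Tween-20, 30 min RT; compound added (max 110 uM), 30 min RT; streptavidin donor/Ni-chelate acceptor beads 10 ug/mL final, 20 min dark; AlphaScreen read.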
Numbers stand for hits; . = inactive; ? = inconclusive; / = not tested or not shown; [ ] = dose if it differs, or a comment. The call rests on the fitted dose curve; in most records, active means well fitted curve in the direction sought with a large enough effect; inconclusive means small, poorly fitted or top-dose-only effect, or another doubt; inactive means no such curve, though single readings can be large; an effect the other way counts as inactive or inconclusive.

SMILES	VDR inhibitor	L3MBTL1 block	JMJD2A Tudor	HP1b binding inh	PLK1 PBD inh	BAZ2B block
CC(=O)Nc1ccc(S(=O)(=O)NNC(=O)c2cccc(Cl)c2)cc1	.	.	.	.	23.8µM	.
COC(=O)C1=C(C(=O)OC)[C@@H]2N(C)c3ccc(OC)cc3[C@@]23C[C@@H](C(=O)OC)N(C(=O)c2ccc(Br)cc2)C3=N1	.	/	13µM	.	.	20µM
CN(C)CCC(=O)c1ccc2c(c1)OCO2	79.4µM	.	?	.	18.9µM	.
COC(=O)c1cc(-c2ccccc2)sc1N	?	/	?	?	21µM	?
CC(C)NC(=O)NC(=O)COc1ncnc2sccc12	?	.	?	?	27µM	.
COc1cc(-c2nc3ccc(C)cn3c2Nc2ccc3c(c2)OCCO3)ccc1O	.	?	?	50µM	.	14µM
O=C(/C=C/Nc1ccccc1)c1ccccc1	.	/	.	.	.	?
Cc1ncc(COC(=O)C(C)C)c2cc(C(=O)Nc3ccccc3C(F)(F)F)c(=O)oc12	.	/	.	.	/	.
CCOc1cc(CNc2ccc3c(c2)CCC3)ccc1O	.	/	79µM	.	?	.
CCOC(=O)NC(O)C(=O)c1cccs1 (stereo not drawn)	.	.	.	.	.	.
CCCCN(C)S(=O)(=O)c1ccc(C(=O)Nc2nnc(CSC)o2)cc1	.	.	79.4µM	.	.	?
O=C(NCc1ccco1)c1cccnc1Cl	.	.	.	.	.	.
O=C(CSc1ccccc1C(=O)O)NC1CCCCCCC1	.	/	.	.	.	.
Cc1ccc(-n2c(SCC(=O)NCc3ccc(F)cc3)nc3c([nH]c4ccccc43)c2=O)cc1	.	/	.	.	/	.
O=[N+]([O-])c1ccc(O)c(/C=N/NC(=S)Nc2ccc(Cl)cc2Cl)c1	.	/	79µM	.	?	32µM
CCOc1ccc(-c2nonc2NC(=O)c2oc3ccc(Br)cc3c2C)cc1	.	/	.	.	/	.
COC(=O)[C@@]12C[C@@H](CC(=O)NCc3cccc(C(F)(F)F)c3)C(=O)N(Cc3ccc4c(c3)OCO4)C1=CCC(C)(C)C2	/	/	/	/	.	/
COc1ccccc1NS(=O)(=O)c1cc(NC(C)=O)ccc1N1CCCCC1	?	.	79µM	?	9.5µM	/
O=c1oc2cc(O)ccc2cc1-c1nc2ccccc2o1	/	/	/	/	10.6µM	/
COc1ccc(C(=O)N2CCN(c3ccccc3Cl)CC2)cc1S(=O)(=O)NC1CC1	.	.	.	.	.	.
COc1ccc(NC(=O)CSc2nc(-c3ccco3)nc3cc(=O)[nH]n23)cc1	.	/	.	.	/	79µM
CC(C)C(=O)Nc1cc(S(=O)(=O)N2CCOCC2)ccc1N1CCCCC1	71µM	.	.	?	24µM	/
CCC(=O)NC(/C=C/c1ccccc1)c1cc([N+](=O)[O-])c2cccnc2c1O (stereo not drawn)	/	.	/	/	/	4.5µM
Cc1nn(CC(=O)NC2C(=O)N3C(C(=O)O)=C(CSc4nnnn4C)CSC23)cc1Br (stereo not drawn)	.	/	.	.	.	?
CCN(CC)S(=O)(=O)c1cccc(-c2n[nH]c(=S)n2/N=C/c2ccc(Br)cc2)c1	.	.	?	.	21.2µM	.
SMILES	VDR inhibitor	L3MBTL1 block	JMJD2A Tudor	HP1b binding inh	PLK1 PBD inh	BAZ2B block
CC(CC(=O)O)Nc1ccccc1O (stereo not drawn)	.	.	0.1µM	.	.	45µM
N[C@@](C(=O)O)(c1ccc(P(=O)(O)O)cc1)C1CC1	.	/	/	/	/	/
CCn1c(SCC(=O)N2CCN(c3ccc(F)cc3)CC2)nc2ccccc2c1=O	.	/	.	.	.	.
Cc1c(C(=O)N(Cc2ccco2)Cc2ccccc2Cl)oc2ccc(F)cc12	.	/	.	.	/	.
CCOC(=O)c1sc(N)c(C(=O)OCC)c1C	.	.	.	.	.	.
CCOC(=O)c1cc2c(=O)n3cccc(C)c3nc2n(Cc2ccco2)c1=NC(=O)c1cccnc1	.	.[11.4 µM]	?	.	.	79µM
O=C(NCCc1c[nH]c2ccccc12)/C(=C\c1cccs1)NC(=O)c1ccccc1	.	.	?	.	26.7µM	?
CC(=O)Nc1ccc(S(=O)(=O)NCC(=O)NNC(=O)COc2c(C)cccc2C)cc1	.	.	.	.	.	/
Nc1cc(S(=O)(=O)N2CCN(S(=O)(=O)c3ccc4c(c3)OCCO4)CC2)ccn1	/	/	.	/	/	/
Cc1nn2c(=O)cc(COC(=O)COc3ccccc3C)nc2s1	.	/	.	.	/	.
O=C(N/N=C/c1ccco1)c1cccc(N2Cc3ccccc3C2)c1	?	?	28µM	?	27µM	50µM
CCCS(=O)(=O)N1CCN(Cc2ccncc2)CC1	.	/	20µM	?	.	35µM
CC(C)Cn1c(C23CC4CC(CC(C4)C2)C3)n[nH]c1=S	.	.	56.2µM	.	.	?
COc1cc(CN2CCN(Cc3ccc(C(F)(F)F)cc3)CC2)cc(OC)c1OC	.	.[2.29 µM]	20µM	?	.	18µM
Cc1ccccc1C(=O)/C(C#N)=N/Nc1c(C)n(C)n(-c2ccccc2)c1=O	.	.	50µM	.	.	50µM
N/C(=N\OCc1ccc([N+](=O)[O-])cc1)c1ccccn1	.	/	.	.	.	.
C[C@@]12CC[C@@H]3c4ccc(O)cc4CC[C@H]3[C@H]1C[C@@H](O)[C@H]2O	.	/	/	/	/	/
C/C(=N\Nc1ccc(S(=O)(=O)N2CCOCC2)cc1[N+](=O)[O-])C(C)C	.	.	45µM	?	.	/
Cc1c([N+](=O)[O-])cnc(Sc2ccccc2)c1[N+](=O)[O-]	?	/	40µM	?	?	/
Cc1ccc(NS(=O)(=O)c2cccc(C(=O)O)c2)cc1C	/	/	.	/	/	/
CC(C)(CN1CCc2ccccc2C1)NS(=O)(=O)c1ccccc1	.	.	3.16µM	?	.	.
C#CCOCCOCCOCCNc1nc(N2CCOCC2)nc(N2CCN(C(=O)CCCCCCCCCCNC(=O)[C@@H](CCSC)n3cc(CCO)nn3)CC2)n1	.	.	.	.	.	.
Cc1ccc(O)c(N=Nc2ccc(S(=O)(=O)N3CCCC3)cc2)c1	.	/	?	.	.	3.98µM
COCCN=C1Sc2nc3c(C)cccc3cc2CN1Cc1ccco1	89µM	.	?	.	?	.
c1cc(CN2CCN(C3CCCCCC3)CC2)ccn1	.	.	20µM	?	.	/
SMILES	VDR inhibitor	L3MBTL1 block	JMJD2A Tudor	HP1b binding inh	PLK1 PBD inh	BAZ2B block
Cc1ccc(-n2nc(C)c3c(C)cc(=O)n(CC(=O)NC(C)c4ccccc4)c32)cc1 (stereo not drawn)	.	/	.	.	/	.
CC(C)C[C@@H](/C=C/S(C)(=O)=O)NC(=O)[C@H](CC(C)C)NC(=O)[C@H](CC(C)C)NC(=O)OCc1ccccc1	.	/	/	/	/	/
CCOC(=O)c1sc(N)c(C(=O)Nc2ccccc2)c1C	?	.	.	?	9.5µM	.
CCOC(=O)/C(=C/c1ccc(F)cc1)NC(C)=O	.	.	.	.	.	.
Cc1cc(C)cc(Nc2ncc3c(n2)CC(c2ccco2)CC3=O)c1 (stereo not drawn)	.	.	89.1µM	?	.	.
CCN(C(=O)CN1c2ccccc2CC1C)c1c(N)n(Cc2ccccc2)c(=O)[nH]c1=O (stereo not drawn)	.	.	.	.	.	/
O=C(O)c1cc(-c2ccc(/C=N/Nc3ccc(Cl)cc3)o2)ccc1Cl	.	.	?	.	29.9µM	.
Fc1ccccc1CN1CCCCCCC1	.	/	3.98µM	?	.	50.1µM
COc1ccccc1N1CCN(S(=O)(=O)c2c(C(=O)N3CCOCC3)c(C)n(C)c2C)CC1	?	/	15.8µM	.	3.36µM	.
COc1ccccc1CNC(=O)C1CCCN(c2nc3ccccc3n3cccc23)C1 (stereo not drawn)	.	/	.	.	/	.
